Test results as given in PubChem BioAssay AID1159580 (chemical genetic matrix, 2015).
Several values for one entry are separate records, joined by “and”; a condition that tells them apart may be missing. Equal entries are not always repeated. Screen size: about 5,500 compounds; about 2,000 (36%) were called active. About 18% were inconclusive and are not listed. Rule as the data show it: active = normalized growth mostly below about 0.91 (no sharp cut-off); inconclusive = no clear call, values can overlap the other calls; inactive = mostly above about 0.92. The list shows a part of the results.

Experiment: chemical genetic growth profiling, strain panel (AID 1159580);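 also: tested at 20 µM; growth read once vehicle control cultures reached saturation at 30 °C; 1 = growth at the plate median or of vehicle wells; lower values mean less growth of the strain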
Details: S. cerevisiae deletion strains, growth OD

Measured: normalized growth

CCCN(CCC)C(=O)C(CCC(=O)O)NC(=O)c1ccccc1 (stereo not given)
inactive: locus YAL013W, strain DEP1, hits give low values 0.996 and 1.01 | locus YAL021C, strain ccr4, hits give low values 0.98 | locus YAL026C, strain drs2, hits give low values 0.987 | locus YAL030W, strain snc1, hits give low values 1 | locus YAL040C, strain CLN3, hits give low values 1 | locus YBL061C, strain skt5, hits give low values 0.983 | locus YBR009C, strain hhf1, hits give low values 0.992 | locus YBR021W, strain FUR4, hits give low values 1.01 | locus YBR023C, strain chs3, hits give low values 0.992 | locus YBR171W, strain sec66, hits give low values 0.98 | locus YBR229C, strain ROT2, hits give low values 0.999 | locus YBR231C, strain swc5, hits give low values 0.979 | locus YBR279W, strain paf1, hits give low values 0.979 | locus YCL011C, strain gbp2, hits give low values 0.983 | locus YCL016C, strain dcc1, hits give low values 1.01 | locus YCL029C, strain bik1, hits give low values 0.985 | locus YCL061C, strain MRC1 (second series), hits give low values 1 | locus YCL061C, strain MRC1, hits give low values 0.994 | locus YCL069W, strain vba3, hits give low values 0.996 | locus YCR088W, strain abp1, hits give low values 0.98 | locus YDL005C, strain med2, hits give low values 0.99 | locus YDL035C, strain GPR1, hits give low values 1.02 | locus YDL040C, strain nat1, hits give low values 0.993 | locus YDL074C, strain BRE1, hits give low values 0.987 | locus YDL101C, strain DUN1, hits give low values 0.994 | locus YDL134C, strain PPH21, hits give low values 0.996 | locus YDL185W, strain tfp1, hits give low values 0.958 | locus YDL192W, strain arf1, hits give low values 0.979 | locus YDR001C, strain nth1, hits give low values 0.973 | locus YDR069C, strain doa4, hits give low values 0.993 | locus YDR101C, strain arx1, hits give low values 0.994 | locus YDR137W, strain rgp1, hits give low values 1.02 | locus YDR150W, strain NUM1, hits give low values 0.991 and 0.999 | locus YDR159W, strain sac3, hits give low values 0.935 | locus YDR162C, strain NBP2, hits give low values 1 | locus YDR195W, strain ref2 1.02 | locus YDR297W, strain sur2, hits give low values 0.987 | locus YDR318W, strain mcm21, hits give low values 0.994 | locus YDR334W, strain swr1, hits give low values 0.962 | locus YDR335W, strain msn5, hits give low values 0.981 | locus YDR363W, strain ESC2, hits give low values 1.01 | locus YDR388W, hits give low values 1 | locus YDR392W, strain spt3, hits give low values 0.986 | locus YDR502C, strain sam2, hits give low values 1.01 | locus YEL003W, strain gim4, hits give low values 0.997 | locus YEL037C, strain rad23, hits give low values 0.982 | locus YEL061C, strain CIN8 (second series), hits give low values 0.965 | locus YEL061C, strain CIN8, hits give low values 0.992 | locus YER002W, strain NOP16, hits give low values 0.986 | locus YER015W, strain faa2, hits give low values 0.989 | locus YER016W, strain bim1, hits give low values 0.992 | locus YER110C, hits give low values 0.991 | locus YER111C, strain swi4, hits give low values 0.996 | locus YER155C, strain BEM2 (second series), hits give low values 0.985 | locus YER155C, strain BEM2, hits give low values 1 | locus YER167W, strain BCK2, hits give low values 0.993 | locus YFR010W, strain ubp6, hits give low values 0.982 | locus YGL078C, strain dbp3, hits give low values 0.996 | locus YGL086W, strain mad1, hits give low values 1.01 | locus YGL167C, strain pmr1, hits give low values 0.986 | locus YGL173C, strain kem1, hits give low values 0.982 | locus YGL227W, strain vid30, hits give low values 0.986 | locus YGL240W, strain doc1, hits give low values 0.987 | locus YGL248W, strain PDE1, hits give low values 1.01 | locus YGL253W, strain hxk2, hits give low values 0.982 | locus YGR078C, strain PAC10, hits give low values 0.984 and 1.01 | locus YGR135W, strain pre9, hits give low values 0.989 | locus YGR229C, strain SMI1, hits give low values 1.02 | locus YGR252W, strain gcn5, hits give low values 1.13 | locus YHR013C, strain ard1, hits give low values 1.01 | locus YHR027C, strain rpn1, hits give low values 0.982 | locus YHR030C, strain SLT2, hits give low values 0.992 | locus YHR079C, strain IRE1 (second series), hits give low values 0.991 | locus YHR079C, strain IRE1, hits give low values 0.979 | locus YHR094C, strain hxt1, hits give low values 0.943 | locus YHR129C, strain ARP1, hits give low values 0.998 | locus YHR142W, strain chs7, hits give low values 0.977 | locus YHR200W, strain rpn10, hits give low values 0.989 | locus YIL066C, strain RNR3, hits give low values 0.994 | locus YIL073C, strain SPO22, hits give low values 0.93 | locus YIL125W, strain kgd1, hits give low values 0.985 | locus YIR030C, strain dcg1, hits give low values 0.988 | locus YJL092W, strain hpr5, hits give low values 0.997 | locus YJL095W, strain BCK1 (second series), hits give low values 0.968 | locus YJL095W, strain BCK1, hits give low values 0.968 and 0.993 | locus YJL115W, strain asf1, hits give low values 0.99 | locus YJL129C, strain trk1, hits give low values 0.968 | locus YJL134W, strain LCB3, hits give low values 1 | locus YJL154C, strain vps35, hits give low values 0.962 | locus YJL164C, strain tpk1, hits give low values 1 | locus YJL166W, strain qcr8, hits give low values 0.983 | locus YJL168C, strain set2, hits give low values 0.985 | locus YJL187C, strain SWE1 (second series), hits give low values 0.982 | locus YJR043C, strain POL32, hits give low values 0.985 | locus YJR066W, strain TOR1, hits give low values 0.926
